Measurements reported in PubChem BioAssay (NCI).
The panel holds about 79,000 compounds, 15% with a hit somewhere; the sample as a whole holds those more often. Active and inactive are the calls of the source. No stated cut-off is given here; in the data, active means growth inhibition above about 70%; inactive means the rest.

Assays:
[1] = NCI Yeast Anticancer Drug Screen. Data for the mec2-1 strain (AID 157); conditions: S. cerevisiae mec2-1 strain, active compounds read high
In short: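 Compounds were applied to mec2-1 yeast cells. Their growth was then compared with that of vehicle-treated cultures to give growth inhibition.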

[2] = NCI Yeast Anticancer Drug Screen. Data for the rad14 strain (AID 159);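 further: 0% = growth of vehicle-treated control cultures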; conditions: S. cerevisiae rad14 strain growth inhibition, active compounds read high
In short: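 Inhibition of growth is reported for a repair-deficient yeast mutant following compound treatment, calculated relative to cultures that received vehicle.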

[3] = NCI Yeast Anticancer Drug Screen. Data for the sgs1 mgt1 strain (AID 161);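 further: 0% = growth of cultures given vehicle only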; conditions: S. cerevisiae sgs1 mgt1 strain, active compounds read high
In short: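 Yeast cells carrying a defined DNA-repair defect were exposed to test compounds. Growth inhibition was measured relative to vehicle-treated controls.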

[4] = NCI Yeast Anticancer Drug Screen. Data for the CLN2oe strain (AID 163);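 further: 0% = growth of vehicle-only control cultures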; conditions: S. cerevisiae CLN2oe strain, active compounds read high
In short: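 Cells of an engineered yeast line with disturbed cell-cycle regulation are treated with compound. Inhibition of growth is then calculated relative to the vehicle-treated reference.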

[5] = NCI Yeast Anticancer Drug Screen. Data for the cln2 rad14 strain (AID 165);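 further: 0% = growth equal to vehicle treated cultures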; conditions: S. cerevisiae cln2 rad14 strain, active compounds read high
In short: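 Strain: cln2 rad14 yeast, altered in cell cycle control and DNA damage repair. Read-out: growth inhibition vs vehicle.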

[6] = NCI Yeast Anticancer Drug Screen. Data for the bub3 strain (AID 167); conditions: S. cerevisiae bub3 mutant strain, active compounds read high
In short: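 Mutant yeast screening strain plus compound; vehicle-treated cultures serve as the 0% inhibition reference.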

[7] = NCI Yeast Anticancer Drug Screen. Data for the wt2 strain (AID 169); conditions: S. cerevisiae wt2 strain growth inhibition, active compounds read high
In short: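 Growth of compound-treated yeast is measured and expressed as inhibition relative to vehicle-only controls.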

[8] = NCI Yeast Anticancer Drug Screen. Data for the mlh1 strain (AID 171);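 further: 0% = growth of vehicle-treated control cultures of the same strain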; conditions: S. cerevisiae mlh1 strain growth inhibition, active compounds read high
In short: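 Test agents were incubated with yeast bearing a defined DNA damage repair or cell cycle control alteration; values are growth inhibition normalised to vehicle-treated cultures.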

[9] = NCI Yeast Anticancer Drug Screen. Data for the sgs1 strain (AID 173);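 further: 0% = growth of vehicle-only control cultures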; conditions: S. cerevisiae sgs1 mutant, active compounds read high
In short: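 Strain with an altered DNA repair or cell cycle pathway exposed to compound. Growth then measured. Value = inhibition versus vehicle control.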

[10] = NCI Yeast Anticancer Drug Screen. Data for the mlh1 rad18 strain (AID 175); conditions: S. cerevisiae mlh1 rad18 strain growth inhibition, active compounds read high
In short: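 A repair-deficient yeast strain is exposed to test compound, and growth is scored relative to vehicle-treated controls.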

[11] = NCI Yeast Anticancer Drug Screen. Data for the rad18 strain (AID 177); conditions: S. cerevisiae rad18 mutant growth inhibition, active compounds read high
In short: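 DNA-repair-defective yeast; compound treatment; growth inhibition scored against vehicle.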

[12] = NCI Yeast Anticancer Drug Screen. Data for the rad52 strain (AID 147);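 further: 0% = growth of vehicle-treated control cultures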; conditions: S. cerevisiae rad52 mutant growth inhibition, active compounds read high
In short: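 Growth of repair-deficient yeast cells was compared between compound-treated and vehicle-treated cultures to give percent inhibition.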

[13] = NCI Yeast Anticancer Drug Screen. Data for the wt1 strain (AID 149);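 further: 0% = growth of vehicle-treated wt1 cultures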; conditions: S. cerevisiae wt1 strain (SPY 50644) growth inhibition, active compounds read high
In short: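 Each compound is tested on wt1 yeast and the loss of growth versus vehicle gives the inhibition value.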

[14] = NCI Yeast Anticancer Drug Screen. Data for the rad50 strain (AID 155);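 further: 0% = growth of vehicle-only cultures of the same strain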; conditions: S. cerevisiae rad50 strain growth inhibition, active compounds read high
In short: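 Vehicle-treated cultures provide the reference for the growth inhibition reported for compound-exposed, repair-deficient yeast.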

[15] = NCI Yeast Anticancer Drug Screen. Data for the mgt1 strain (AID 153); conditions: S. cerevisiae mgt1 mutant growth inhibition, active compounds read high
In short: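 Compounds were applied to mgt1 mutant yeast, and growth was then compared against vehicle-treated control cultures to give percent inhibition.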

[16] = at 5.0 µM (retest, dose inferred, filed as 0.5)
[17] = at 50.0 µM (retest, dose inferred, filed as 5.0)

Measured: growth inhibition

c1ccc2c(c1)Cn1c-2nc2ccccc21
inactive: [2]; at 1.2 µM -19% | [2]; at 3.7 µM -17% | [2]; at 11.0 µM -12% | [2]; at 33.0 µM 33% | [3]; [16] -27% | [4]; at 1.2 µM -18% | [4]; at 3.7 µM 0% | [4]; at 11.0 µM -23% | [4]; at 33.0 µM 18% | [5]; [16] 54% | [6]; at 1.2 µM -11% | [6]; at 3.7 µM -5% | [6]; [16] 27% | [6]; at 11.0 µM 3% | [6]; at 33.0 µM 68% | [7]; at 1.2 µM -24% | [7]; at 3.7 µM -5% | [7]; at 11.0 µM -4% | [7]; at 33.0 µM 34% | [8]; at 1.2 µM -31% | [8]; at 3.7 µM -8% | [8]; at 11.0 µM 2% | [8]; at 33.0 µM 36% | [9]; at 1.2 µM -7% | [9]; at 3.7 µM -21% | [9]; at 11.0 µM -21% | [9]; at 33.0 µM 31% | [10]; [16] 50% | [11]; at 1.2 µM -7% | [11]; at 3.7 µM -4% | [11]; at 11.0 µM -1% | [11]; at 33.0 µM 25%
active: [1]; at 100.0 µM 98% | [2]; at 100.0 µM 97% | [3]; [17] 84% | [4]; at 100.0 µM 96% | [5]; [17] 87% | [6]; [17] 86% | [6]; at 100.0 µM 97% | [7]; at 100.0 µM 94% | [8]; at 100.0 µM 96% | [9]; at 100.0 µM 92% | [10]; [17] 78% | [10]; at 50.0 µM 83.4% | [11]; at 100.0 µM 95%

CN(C)Cc1cccc(CN(C)C)[c]1[Sn]([Br])([c]1ccccc1)[c]1ccccc1
active: [12]; at 33.0 µM 74% | [12]; at 100.0 µM 97% | [13]; at 100.0 µM 96% | [14]; at 33.0 µM 82% | [14]; [17] 94% | [14]; at 50.0 µM 81.8% | [14]; at 100.0 µM 97% | [1]; [17] 98% | [1]; at 50.0 µM 86.2% | [1]; at 100.0 µM 94% | [2]; at 33.0 µM 78% | [2]; at 100.0 µM 97% | [3]; [17] 95% | [3]; at 50.0 µM 88.8% | [4]; at 100.0 µM 91% | [5]; at 50.0 µM 86.9% | [6]; [17] 95% | [6]; at 50.0 µM 88.8% | [6]; at 100.0 µM 95% | [7]; at 33.0 µM 87% | [7]; at 100.0 µM 97% | [8]; at 100.0 µM 96% | [9]; at 33.0 µM 81% | [9]; at 100.0 µM 97% | [10]; [17] 98% | [10]; at 50.0 µM 90.7% | [11]; at 11.0 µM 74% | [11]; at 33.0 µM 82% | [11]; at 100.0 µM 97%
inactive: [12]; at 1.2 µM 28% | [12]; at 3.7 µM 45% | [12]; at 11.0 µM 57% | [13]; at 1.2 µM 20% | [13]; at 3.7 µM 36% | [13]; at 11.0 µM 49% | [13]; at 33.0 µM 58% | [14]; at 1.2 µM 30% | [14]; at 3.7 µM 62% | [14]; [16] 44% | [14]; at 11.0 µM 69% | [1]; at 1.2 µM 2% | [1]; at 3.7 µM 22% | [1]; [16] 47% | [1]; at 11.0 µM 42% | [1]; at 33.0 µM 56% | [2]; at 1.2 µM -3% | [2]; at 3.7 µM 17% | [2]; at 11.0 µM 27% | [3]; [16] 18% | [4]; at 1.2 µM -8% | [4]; at 3.7 µM 1% | [4]; at 11.0 µM 15% | [4]; at 33.0 µM 30% | [5]; [16] 13% | [5]; [17] 66% | [6]; at 1.2 µM -7% | [6]; at 3.7 µM 6% | [6]; [16] 32% | [6]; at 11.0 µM 18% | [6]; at 33.0 µM 50% | [7]; at 1.2 µM 10% | [7]; at 3.7 µM 13% | [7]; at 11.0 µM 41% | [8]; at 1.2 µM -2% | [8]; at 3.7 µM 23% | [8]; at 11.0 µM 37% | [8]; at 33.0 µM 60% | [9]; at 1.2 µM 8% | [9]; at 3.7 µM 44% | [9]; at 11.0 µM 66% | [10]; [16] 44% | [11]; at 1.2 µM 42% | [11]; at 3.7 µM 67%

C=C(C)[C@@H]1CCc2c(O)c(O)c(=O)cc(C)c2C1
inactive: [12]; at 1.2 µM 0% | [12]; at 3.7 µM 21% | [12]; at 11.0 µM 38% | [13]; at 1.2 µM 7% | [13]; at 3.7 µM 25% | [13]; at 11.0 µM 37% | [13]; at 33.0 µM 58% | [15]; at 1.2 µM 10% | [15]; at 3.7 µM 26% | [15]; at 11.0 µM 41% | [14]; at 1.2 µM -10% | [14]; at 3.7 µM 11% | [14]; [16] 41% | [14]; at 11.0 µM 37% | [2]; at 1.2 µM -30% | [2]; at 3.7 µM -14% | [2]; at 11.0 µM 37% | [3]; [16] 46% | [4]; at 1.2 µM 2% | [4]; at 3.7 µM 20% | [4]; at 11.0 µM 33% | [5]; [16] 3% | [6]; at 1.2 µM 8% | [6]; at 3.7 µM 23% | [6]; [16] 52% | [6]; at 11.0 µM 43% | [8]; at 1.2 µM 25% | [8]; at 3.7 µM 36% | [8]; at 11.0 µM 55% | [9]; at 1.2 µM 1% | [9]; at 3.7 µM 24% | [9]; at 11.0 µM 50% | [10]; [16] 57% | [11]; at 1.2 µM 1% | [11]; at 3.7 µM 34% | [11]; at 11.0 µM 48%
active: [12]; at 33.0 µM 77% | [12]; at 100.0 µM 98% | [13]; at 100.0 µM 99% | [15]; at 33.0 µM 90% | [15]; at 100.0 µM 98% | [14]; at 33.0 µM 80% | [14]; [17] 97% | [14]; at 50.0 µM 91.6% | [14]; at 100.0 µM 98% | [2]; at 33.0 µM 85% | [2]; at 100.0 µM 99% | [3]; [17] 99% | [3]; at 50.0 µM 92.8% | [4]; at 33.0 µM 90% | [4]; at 100.0 µM 99% | [5]; [17] 93% | [5]; at 50.0 µM 91.3% | [6]; at 33.0 µM 82% | [6]; [17] 96% | [6]; at 50.0 µM 92.2% | [6]; at 100.0 µM 98% | [8]; at 33.0 µM 85% | [8]; at 100.0 µM 99% | [9]; at 33.0 µM 81% | [9]; at 100.0 µM 98% | [10]; [17] 96% | [10]; at 50.0 µM 92.2% | [11]; at 33.0 µM 76% | [11]; at 100.0 µM 98%
